Only some compounds are listed: those with a hit (about 2.4% of all), similar ones and a draw of the others.
D2 PAM-1: Beta-Arrestin HTS for Positive Allosteric Modulators of the Human D2 Dopamine Receptor: Potentiators | D(2) dopamine receptor (Homo sapiens), P14416 | DiscoveRx D2 beta-arrestin cells, luminescence, 90 min; 100% = 57 uM dopamine signal | potentiation, % (no concentration beside the values) | hit rate 0.23% among 360,000 | AID 624464, 2012; in the data active means potentiation above about 50%; inconclusive means mostly about 30% to 49%
Target sequence (P14416 whole entry, looked up): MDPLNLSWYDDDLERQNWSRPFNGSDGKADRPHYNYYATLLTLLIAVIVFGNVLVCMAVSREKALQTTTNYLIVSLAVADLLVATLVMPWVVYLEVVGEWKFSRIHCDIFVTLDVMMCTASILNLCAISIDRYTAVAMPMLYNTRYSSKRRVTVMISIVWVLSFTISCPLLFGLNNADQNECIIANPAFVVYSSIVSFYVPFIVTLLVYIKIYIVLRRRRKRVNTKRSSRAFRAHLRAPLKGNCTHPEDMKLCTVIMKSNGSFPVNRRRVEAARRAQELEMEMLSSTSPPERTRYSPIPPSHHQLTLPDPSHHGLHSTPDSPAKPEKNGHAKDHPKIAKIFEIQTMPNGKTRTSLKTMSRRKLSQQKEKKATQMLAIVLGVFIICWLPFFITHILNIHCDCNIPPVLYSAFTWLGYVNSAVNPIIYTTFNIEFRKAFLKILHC
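PathHunter D2 cells, attached overnight at 37 deg C, received compound in DMSO plus dopamine at EC20 (50 nM final) for 90 min at 37 deg C. Beta-arrestin recruitment was read as luminescence after 1 h with detection reagent at ambient temperature.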
D2 ag-1: Beta-Arrestin HTS for Positive Allosteric Modulators of the Human D2 Dopamine Receptor: Agonists. D(2) dopamine receptor (Homo sapiens), P14416. DiscoveRx PathHunter D2 beta-arrestin, luminescence, 90 min; 100% = 57 uM dopamine signal. activation, % (test concentration not listed). hit rate 0.084% among 360,000. AID 624465, 2012; in the data active means activation above about 40%; inconclusive means between about 15% and that limit
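DiscoveRx PathHunter D2 beta-arrestin cells (2,100/well) attached overnight, then compound-stimulated 90 min at 37 C in HBSS/10 mM HEPES/0.1% Tween-20 buffer; beta-galactosidase complementation read by luminescence after 1 h at ambient temperature. Dopamine 57 uM final (EC100) as control.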
D2 PAM-2: HTS Assay for Positive Allosteric Modulators of the Human D2 Dopamine Receptor: Primary Screen for Potentiators | hit rate 0.34% among 340,000 | HEK293 T-REx D2, calcium flux, EC20 dopamine potentiation | D(2) dopamine receptor (Homo sapiens), P14416 | potentiation, % at 10 µM;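 active means potentiation over 3 SD above the plate norm, cut at about 30% in these data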; further: 0% is about no effect
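Cells plated with tetracycline inducer and held overnight at 30 C; calcium dye loaded 30–90 min at room temperature; baseline taken, compound added and read 180 s; EC20 dopamine then added and read 180 s.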
D2 antag: HTS Assay for Allosteric Antagonists of the Human D2 Dopamine Receptor: Primary Screen for Antagonists. D(2) dopamine receptor (Homo sapiens), P14416. HEK293 TREx D2 cells, calcium flux, dopamine EC80. inhibition, % at 10 µM. hit rate 2% among 340,000; in the data active means inhibition above about 30%; inactive means below that, where a call was filed; further: 0% is about no effect
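In this primary screen, negative modulation is detected by tracking calcium flux after an EC80 dopamine challenge in inducible HEK293 T-REx D2 cells preexposed to test compound for 180 s.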
D2 ag-2: HTS Assay for Allosteric Agonists of the Human D2 Dopamine Receptor: Primary Screen for Agonists; hit rate 0.53% among 340,000; HEK293 T-REx D2 cells, calcium flux agonist mode; D(2) dopamine receptor (Homo sapiens), P14416; activation, % at 2 µM;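 active means activation over 3 SD above normal in the single-dose calcium agonist read, cut at about 30% in these data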; further: 0% is about no effect
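Calcium-flux readout, 1 cycle/sec over 180 s following compound pin transfer, in inducible HEK293 Trex D2 cells (force-coupled); dopamine controls included. Positive calcium responses during this window marked compounds as potential agonists.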
D3 ag: qHTS of D3 Dopamine Receptor Agonist: D3 Dopamine Receptor B-arrestin Agonist Confirmatory Assay; shares compounds with D2 ag-2; DiscoveRx D3 beta-arrestin cells, luminescence, 90 min; Potency, µM (top dose mostly 76.9 µM), inactives show at the top dose activation, most hits filed as activators; hit rate 4% among 2,300;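 further: potency means the concentration at half of the fitted maximal effect; 100% = dopamine control response; nearly all actives have a fitted effect of over 70% in size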
D2 ag-3: qHTS of D3 Dopamine Receptor Agonist: D2 Dopamine Receptor B-arrestin Agonist Counterscreen. shares compounds with D2 ag-2. DiscoveRx PathHunter D2 beta-arrestin, luminescence, 90 min; response scale: percent relative to full dopamine signal. Potency, µM (top dose mostly 76.9 µM), without a hit: at the top dose activation, most hits filed as activators. hit rate 5.9% among 2,300; further: potency means the concentration at half of the fitted maximal effect; % of control where 0% means no effect; nearly all actives have a fitted effect of over 70% in size
Active calls of the source: *; ? = inconclusive; . = no result shown; ! = a repeat was not active. Unless noted, the call rests on the fitted dose curve; in most records, active means well fitted activation curve with a large enough effect; inconclusive means small, poorly fitted or top-dose-only effect; inactive means flat fitted curve, though single readings scatter.

SMILES	D2 PAM-1	D2 ag-1	D2 PAM-2	D2 antag	D2 ag-2	D3 ag	D2 ag-3
Nc1nc(CN2CCN(c3ccccc3)CC2)nc(Nc2ccc(Cl)cc2)n1	?	43*	-24	77*	64*	?	18µM*
CCOC(=O)c1cccc(NC(=O)CCc2c(C)nn(-c3ccc(N4CCCCC4)nn3)c2C)c1	.	.	-2	.	1	.	.
CCOC(=O)C1CCCN(C(=O)Cn2nc(C)n3c(cc4c(OC)cccc43)c2=O)C1 (stereo not given)	8	?	-1	5	19	?	27%
Cc1ccccc1C(=O)Nc1nnc(SC(C)C)s1	-29	1	-3	29	18	-3%	-1%
Cc1ccc(S(=O)(=O)Nc2ccc3c(c2)nc(CCN2CCOCC2)n3C)cc1	-17	2	-5	5	-2	.	.
c1ccc(CN2CCN(c3nc(-c4ccccc4)nc(-n4ccnc4)n3)CC2)cc1	-33	-4	8	4	0	.	.
COC(=O)c1[nH]c2ccc(Cl)cc2c1NC(=O)C1CC1	-4	1	-2	-14	0	.	.
Cc1ccccc1-c1ccc(/C=C2/SC(N3CCOCC3)=NC2=O)o1	?	49*	-34	83*	73*	-6%	?
CN(C1CCCCC1)S(=O)(=O)c1ccc(F)c(C(=O)Nc2ccc(C(F)(F)F)cc2)c1	.	.	2	.	.	.	.
CCc1cc2ccc(OC)cc2nc1SCC(=O)Nc1cc(C)on1	-14	-1	3	-12	0	.	.
CC1(C)C(=O)Nc2ccccc2N1C(=O)COC(=O)C1CCCCC1	-24	3	0	-9	1	.	.
COc1ccccc1C(=O)NC(CCSC)C(=O)OCC(=O)N1CCCC1=O (stereo not given)	-5	-2	-8	-21	-1	-3%	-1%
O=C(/C=C/c1cccc(C(F)(F)F)c1)Nc1cccc(C(F)(F)F)c1	-1	4	-10	19	1	.	.
CC(OC(=O)COc1ccc(C#N)cc1)C(=O)c1ccccc1 (stereo not given)	1	3	3	32*	0	-2%	-4%
Cc1ccc(NC(=O)c2c(C)nn(-c3ccccc3)c2-n2cccc2)c(Cl)c1	.	.	-3	.	1	.	.
Cc1ccc(C)c(OCCCNC2CCCC2)c1C	-3	-6	7	-3	-2	.	.
O=[N+]([O-])c1ccccc1CN1CCN(c2ncccn2)CC1	-4	9	-3	4	47*	2%	10%
CN(CC(=O)Nc1cccc(F)c1)CC(=O)N1CCc2ccccc21	-12	2	-17	17	0	.	.
Cc1ccc(-n2ncc3c(N(C)Cc4ccccc4)ncnc32)cc1	.	.	9	.	0	.	.
CCOc1ccc(CCNC(=O)c2ccc3nc(N4CCOCC4)sc3c2)cc1OCC	-4	0	7	8	0	14%	1%
O=C(CN1CCN(c2ccccn2)CC1)Nc1cccc(S(=O)(=O)N2CCCC2)c1	-17	3	-34	60*	60*	?	28µM*
COc1cccc(CNC(=O)CCC2CCCN(C(=O)c3cc(C4CC4)[nH]n3)C2)c1 (stereo not given)	2	0	14	63*	0	-2%	0%
CC(C)(O[C@@H]1O[C@H](CO)[C@@H](O)[C@H](O)[C@H]1O)[C@@H]1CC=C(C(=O)O)CC1	5	-2	10	-18	-1	-3%	-2%
Cc1ccc(CNC(=O)c2ccc3c(c2)N(Cc2cccc(C)c2)C(=O)CS3)cc1	.	.	5	.	0	.	.
Cc1ccc2c(c1)N(C(=O)CCC(=O)N1CCN(c3ccccn3)CC1)CC(C)O2 (stereo not given)	-3	-4	-18	-12	50*	12%	9%
SMILES	D2 PAM-1	D2 ag-1	D2 PAM-2	D2 antag	D2 ag-2	D3 ag	D2 ag-3
COC(=O)c1cccnc1-n1c(=O)c2cccnc2n(CC(=O)Nc2ccccc2F)c1=O	.	.	-13	.	0	.	.
O=c1[nH]c(CN2CCN(S(=O)(=O)/C=C/c3ccccc3)CC2)nc2ccccc12	4	0	-7	-35	0	.	.
Cc1c(-c2csc(N)n2)cnn1C	12	?	2	26	10	11µM*	22%
Cc1ccc(S(=O)(=O)CCC(=O)Nc2cccc(S(=O)(=O)N3CCCCCC3)c2)cc1	0	-7	-7	6	-1	8%	11%
O=C(NCc1ccc2c(c1)OCO2)c1nc(Cn2cc(Br)cn2)no1	-4	2	.	.	.	-1%	-3%
O=C(O)CCSc1ccc([N+](=O)[O-])cc1[N+](=O)[O-]	2	14	-4	.	.	?	6%
Nc1nc(CN2CCN(c3ccccc3F)CC2)nc(Nc2ccccc2)n1	-3	6	-24	47*	60*	9%	16%
O=C(Nc1ccc(N2CCOCC2)cc1)c1ccc(S(=O)(=O)N2CCCCC2)cc1	-15	-2	-10	4	2	-2%	-1%
CC(=O)Nc1ccc(C2=CC(=O)CC(C)(C)C2)cc1	-7	-10	1	-4	-1	-5%	-1%
Nc1ccc(N2CCN(CCCCN3C(=O)C4CCCN4C3=O)CC2)cc1 (stereo not given)	-16	6	-17	42*	63*	23%	15%
COc1ccccc1NC(=O)CSc1nc2ccccc2nc1N1CC(C)OC(C)C1 (stereo not given)	-1	-3	-8	-2	0	.	.
C=CCn1c(SCCCC)nc(O)cc1=O	-7	-2	-12	31*!	15	1%	-1%

Source: PubChem BioAssay
